Values joined by “and” are separate entries in the source; they are usually repeats but may differ in a detail not shown here. Identical values can stand only once. Results filed as inconclusive are left out. Entries that show only a call come without a potency. A structure can be active in one record and inactive in another. Active and inactive are the calls of the source. The call rests on the fitted dose curve; in most records, active means well fitted cell-killing curve with a large enough effect in the repeat runs; inconclusive means weak or mixed curves, or effect the other way; inactive means no such curve, though single readings can be large or run the other way.
Test: Caspase-3/7 induction in CHO-K1 cells by small molecules, qHTS cell viability counter screen (AID 1346979); further: nearly all actives have a fitted effect of over 35% in size
Conditions: CellTiter-Fluor fluorescence, 17 h; series mostly up to 92.4 µM
From the text: National Center for Advancing Translational Sciences [NCATS]
NIH Chemical Genomics Center [NCGC]
U.S. Environmental Protection Agency [EPA]
National Institutes of Environmental Health Sciences [NIEHS]
National Toxicology Program [NTP]
U.S. Food and Drug Administration [FDA]
Apoptosis is a process of programmed cell death and plays a central role in the development of multicellular organisms. It is a highly regulated process and induces cell death by activating caspases, which are the members of cysteine aspartic acid-specific protease (caspase) family. Caspases involved in apoptosis are classified by their mechanism of action as initiator caspases (caspase-2, -8, -9 and -10) and executioner caspases (caspase-3, -6, and -7). Inhibition of apoptosis results in number of cancers, autoimmune diseases, inflammatory diseases and viral infection. To identify small molecule compounds that induce apoptosis, a homogeneous, luminescent Caspase-Glo 3/7 assay was used. Wild type CHO-K1 cells were used to screen Tox21 libraries for identifying caspase-3/7 activity inducers. Also cytotoxicity of the compounds was tested in parallel by measuring the cell viability using CellTiter-Fluor assay system in the same wells.
Tox21 Assay Protocol Summary:
CHO-K1 cells were dispensed at 1,500 per well in 5uL of culture medium into white solid bottom 1536-well plates (Corning Life Sciences, Corning, NY) using a Multidrop Combi (Thermo Scientific, Waltham, MA) dispenser. The assay plates were incubated at 37 C and 5% CO2 for 5hr, and then 23nL of compounds dissolved in DMSO and positive control were transferred using a Pintool station (Wako, San Diego, CA). The assay plates were incubated at 37C and 5% CO2 for 17hr. For cytotoxicity read, after 16hr incubation at 37C, 1uL CellTiter-Fluor reagent (Promega Corporation, Madison, WI) was added to each well of the assay plates using Flying Reagent Dispenser (FRD, Aurora Discovery, San Diego, CA). After 1hr incubation at 37C and 5% CO2, the fluorescence signal was quantified using a ViewLux plate reader (PerkinElmer, Shelton, CT).
Potency means the concentration at half of the fitted maximal effect.

| Structure (SMILES) | Potency |
| --- | --- |
| CCNCC | inactive |
| C[N+](C)(C)CC(=O)[O-] | inactive |
| Brc1ccc(Br)cc1 | inactive |
| CN(C)P(=O)(N(C)C)N(C)C | inactive |
| CCOS(=O)(=O)OCC | inactive |
| Nc1ccc([N+](=O)[O-])cc1N | 6.11 µM (active) and 30.6 µM (active) |
| N#Cc1cccnc1 | inactive |
| CC(C)Nc1nc(Cl)nc(NC(C)C)n1 | inactive |
| [Cl-].[Cl-].[Cl-].[Fe+3] | inactive |
| O=C1Nc2ccc(Cl)cc2C(c2ccccc2)=NC1O (stereo not given) | inactive |
| CCOP(=O)(O)OCC (tested in a mixture with another compound) | inactive and 24.1 µM (active) |
| COc1ccc(O)c(C(C)(C)C)c1 | inactive |
| CCCCCCCCCc1ccc(O)cc1 | 61.8 µM (active) and 54.5 µM (active) |
| NC(=O)CN1CCCC1=O | inactive |
| C=CC(=O)OCC(CC)(COC(=O)C=C)COC(=O)C=C | 4.99 µM (active) and 4.86 µM (active) |
| CCOP(=S)(OCC)OP(=S)(OCC)OCC | inactive |
| CC(C)Nc1ccc(Nc2ccccc2)cc1 | 24.2 µM (active) and 38.6 µM (active) |
| CC(C)(c1ccc(OCC2CO2)cc1)c1ccc(OCC2CO2)cc1 (stereo not given) | inactive |
| O=[N+]([O-])c1ccc(Nc2ccccc2)cc1 | 48.9 µM (active) and 48.6 µM (active) |
| CC1CC(=O)O1 (stereo not given) | inactive |

| Structure (SMILES) | Potency |
| --- | --- |
| N#Cc1c(Cl)c(Cl)c(Cl)c(C#N)c1Cl | 1.07 µM (active) and 1.72 µM (active) |
| CNC(=O)CSP(=S)(OC)OC | 14.1 µM (active) and inactive |
| CNC(=S)S | inactive |
| CC(C)CON=O | inactive |
| Cc1ccc(N=CN(C)C=Nc2ccc(C)cc2C)c(C)c1 | inactive |
| CCCCSP(=O)(SCCCC)SCCCC | inactive |
| C[C@]12CC[C@H]3[C@@H](CCC4=CC(=O)CC[C@@H]43)[C@@H]1CC[C@@H]2O | inactive |
| O=P(OCCCl)(OCCCl)OCCCl | inactive |
| CCC/C=N/O | inactive |
| CCCCCCCCCCCCCl | inactive |
| CCNc1nc(Cl)nc(NC(C)(C)C#N)n1 | inactive |
| CC(C)(O)C#N | inactive |
| CC(C)(C#N)N=NC(C)(C)C#N | inactive |
| CC1(C)Cc2cccc(O)c2O1 | inactive |
| COP(=O)(NC(C)=O)SC (stereo not given) | 48.6 µM (active) and inactive |
| CNC(=O)Oc1cccc2c1OC(C)(C)C2 | inactive |
| Cc1ccc([N+](=O)[O-])cc1 | inactive |
| CC[n+]1c(-c2ccccc2)c2cc(N)ccc2c2ccc(N)cc21 | 60.8 µM (active) and 29.8 µM (active) |
| CCOP(=S)(OCC)SCSC(C)(C)C | inactive |
| C[N+](C)(C)C | inactive |

From PubChem BioAssay (Tox21)
